Assay results taken from PubChem BioAssay (Tox21).
“And” between values parts separate entries of the source, which are not always exact repeats. Identical values can stand only once. Inconclusive results are not listed. The source made the active and inactive calls. Unless noted, the call rests on the fitted dose curve; in most records, active means well fitted curve in the direction sought with a large enough effect in the repeat runs; inconclusive means weak or mixed curves; inactive means no such curve, though single readings can be large; an effect the other way counts as inactive or inconclusive.

Assays:
[1] = molecular target: Aryl hydrocarbon receptor (Homo sapiens) (UniProt P35869); test: qHTS assay to identify small molecule that activate the aryl hydrocarbon receptor (AhR) signaling pathway (AID 743085); further: nearly all actives have a fitted effect of over 15% in size; further: potency means the concentration at half of the fitted maximal effect;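 on activation: HG2L7.5c1 human HepG2 liver cells with stably integrated DRE-driven firefly reporter; series mostly up to about 70 µM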
Method in brief: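 Steps: seed HepG2-AhR-luc cells; allow 5 h at 37C; pin-transfer test compound or vehicle; incubate 24 h at 37C; add viability dye (30 min, 37C) and read fluorescence; add luciferase substrate (30 min, RT) and read luminescence.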

[2] = qHTS assay to identify small molecule that activate the aryl hydrocarbon receptor (AhR) signaling pathway - cell viability counter screen (AID 743086);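 further: HepG2 liver cells carrying the AhR DRE luciferase reporter; series mostly up to about 70 µM; nearly all actives have a fitted effect of over 45% in size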
Method in brief: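 HepG2-AhR-luc (HG2L7.5c1) cells, 4000/well, treated 24 h at 37 C with compound; viability measured as CellTiter-Fluor fluorescence after 30 min in the same wells as the luciferase read.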

[3] = qHTS assay for small molecule agonists of the antioxidant response element (ARE) signaling pathway - cell viability counter screen (AID 743203; calls by dose curve; further: nearly all actives have a fitted effect of over 55% in size; further: potency means the concentration at half of the fitted maximal effect)
Method in brief: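 Measured in the same wells as the beta-lactamase ARE reporter, this read-out is CellTiter-Glo luminescence from HepG2 ARE-bla cells given compounds for 16 hrs.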

[4] = molecular target: Peroxisome proliferator-activated receptor delta (Homo sapiens) (UniProt Q03181); test: qHTS assay to identify small molecule agonists of the peroxisome proliferator-activated receptor delta (PPARd) signaling pathway (AID 743212; calls by dose curve)
Method in brief: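 Read-out: beta-lactamase FRET fluorescence after 2 h room-temperature incubation with LiveBLAzer B/G substrate. Cells were HEK293H carrying a UAS-bla reporter for PPARd, treated at 37 C with DMSO-dissolved compounds.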

[5] = qHTS assay to identify small molecule antagonists of the peroxisome proliferator-activated receptor delta (PPARd) signaling pathway - cell viability counter screen (AID 743213); further: nearly all actives have a fitted effect of over 50% in size
Method in brief: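 HEK293H PPARd UAS-bla cells, 5 h pre-incubation, compound + L165041 300 nM final, 17 h 37 C; B/G FRET substrate 2 h RT; then CellTiter-Glo 30 min RT, luminescence.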

[6] = molecular target: Bile acid receptor (Homo sapiens) (UniProt Q96RI1); test: qHTS assay to identify small molecule agonists of the farnesoid-X-receptor (FXR) signaling pathway (AID 743220; active means well fitted activation curve with a large enough effect in the signal ratio in the repeat runs, not every such curve was filed as active; the % refers to the signal ratio)
Method in brief: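 FXR-UAS-bla HEK 293T cells carrying a UAS-driven beta-lactamase reporter were plated for 5 h at 37C/5% CO2, then exposed to DMSO-dissolved Tox21 10K compounds for 16 h at 37C. A LiveBLAzer B/G FRET substrate was loaded for 2 h at room temperature before fluorescence reading.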

[7] = molecular target: Peroxisome proliferator-activated receptor gamma (Homo sapiens) (UniProt P37231); test: qHTS assay to identify small molecule agonists of the peroxisome proliferator-activated receptor gamma (PPARg) signaling pathway (AID 743094; active means well fitted activation curve with a large enough effect in the signal ratio in the repeat runs, not every such curve was filed as active; the % refers to the signal ratio)
Method in brief: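 Cell-based bla reporter, HEK293H background, PPARg-driven UAS. Pre-incubation 5 h, 37C, 5% CO2. Compound 17 h, 37C. Substrate 1 h RT; fluorescence.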

[8] = molecular target: Peroxisome proliferator-activated receptor gamma (Homo sapiens) (UniProt P37231); test: qHTS assay to identify small molecule antagonists of the peroxisome proliferator-activated receptor gamma (PPARg) signaling pathway (AID 743191; calls by dose curve; further: nearly all actives have a fitted effect of over 30% in size; further: potency means the concentration at half of the fitted maximal effect)
Method in brief: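 GeneBLAzer PPARg UAS-bla HEK293H cells, 5 h post-plating, exposed to compounds 17 h at 37C. LiveBLAzer B/G FRET substrate added for 1 h at room temperature; beta-lactamase reporter read by fluorescence intensity.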

[9] = qHTS assay to identify small molecule antagonists of the peroxisome proliferator-activated receptor gamma (PPARg) signaling pathway - cell viability counter screen (AID 743194); further: nearly all actives have a fitted effect of over 55% in size; further: potency means the concentration at half of the fitted maximal effect
Method in brief: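 Cytotoxicity counter screen in PPARg-bla HEK293H cells, same wells as reporter assay. Compounds plus 50 nM rosiglitazone (final) for 17 h at 37 C, then viability read by CellTiter-Glo luminescence.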

[10] = qHTS assay for small molecule agonists of the antioxidant response element (ARE) signaling pathway (AID 743202; active means well fitted activation curve with a large enough effect in the signal ratio in the repeat runs, not every such curve was filed as active; the % refers to the signal ratio; further: potency means the concentration at half of the fitted maximal effect)
Method in brief: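 HepG2 ARE-bla reporter line, 2,000 cells/well; 5 h preincubation 37 C/5% CO2; compound (DMSO) 16 h 37 C; B/G FRET substrate 2 h RT; fluorescence intensity.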

[11] = qHTS assay for small molecule activators of the heat shock response signaling pathway - cell viability counter screen (AID 743209); further: nearly all actives have a fitted effect of over 50% in size; further: potency means the concentration at half of the fitted maximal effect
Method in brief: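 Same-well multiplex: after 2.5 h room-temperature incubation with LiveBLAzer B/G substrate and fluorescence reading, CellTiter-Glo reagent was added to HSE-bla HeLa cells that had received compound for 5 h at 37 C; luminescence read after 30 min.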

[12] = qHTS assay for small molecule activators of the heat shock response signaling pathway (AID 743210; active means well fitted activation curve with a large enough effect in the signal ratio in the repeat runs, with a control signal flat, not every such curve was filed as active; the % refers to the signal ratio;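 further: HeLa cells with beta-lactamase reporter driven by heat shock elements; series mostly up to about 63 µM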)
Method in brief: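 Beta-lactamase reporter read-out: FRET substrate fluorescence after 2.5 h at RT, following 5 h compound treatment at 37 C of HeLa cells carrying HSE-driven bla reporter; quantitative HTS format.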

[13] = qHTS assay to identify small molecule agonists of the peroxisome proliferator-activated receptor delta (PPARd) signaling pathway - cell viability counter screen (AID 743211); further: nearly all actives have a fitted effect of over 55% in size; further: potency means the concentration at half of the fitted maximal effect
Method in brief: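 Viability of GeneBLAzer PPARd UAS-bla HEK293H cells was assessed after 17 h compound incubation at 37C, using CellTiter-Glo reagent added after the reporter read and luminescence recorded 30 min later.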

[14] = molecular target: Peroxisome proliferator-activated receptor delta (Homo sapiens) (UniProt Q03181); test: qHTS assay to identify small molecule antagonists of the peroxisome proliferator-activated receptor delta (PPARd) signaling pathway (AID 743215; active means well fitted inhibition curve with a large enough effect in the signal ratio in the repeat runs, not every such curve was filed as active; the % refers to the signal ratio;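 further: cells stimulated with agonist L165041 at 300 nM final during compound exposure; series mostly up to about 62 µM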)
Method in brief: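 Fluorescence from cleaved LiveBLAzer B/G FRET substrate (2 h, room temperature) reports PPARd-driven beta-lactamase in HEK293H UAS-bla cells. Cells had been treated 17 h at 37 C with compound plus 300 nM final L165041.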

[15] = qHTS assay to identify small molecule agonists of the farnesoid-X-receptor (FXR) signaling pathway - cell viability counter screen (AID 743218); further: nearly all actives have a fitted effect of over 45% in size; further: potency means the concentration at half of the fitted maximal effect
Method in brief: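 Readout: CellTiter-Glo luminescence, 30 min RT, multiplexed after the FXR-bla FRET reading. HEK 293T FXR-UAS-bla cells received compound 5 h post-plating and were incubated 16 h at 37 C.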

[16] = qHTS assay to identify small molecule antagonists of the farnesoid-X-receptor (FXR) signaling pathway - cell viability counter screen (AID 743221; active means well fitted cell-killing curve with a large enough effect in the repeat runs, not every such curve was filed as active; further: nearly all actives have a fitted effect of over 50% in size; further: potency means the concentration at half of the fitted maximal effect)
Method in brief: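 Quantitative HTS of the Tox21 10K library run in parallel with the beta-lactamase reporter read. HEK 293T cells carrying a UAS-driven bla reporter got compound and 50 uM CDCA (final) for 16 h; ATP-based luminescence followed.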

[17] = molecular target: Vitamin D3 receptor (Homo sapiens) (UniProt P11473); test: qHTS assay to identify small molecule agonists of the vitamin D receptor (VDR) signaling pathway (AID 743222; calls by dose curve)
Method in brief: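 Following 4 h attachment at 37C, VDR-bla cells (2,000 per well) received DMSO-dissolved compounds or controls. After 16 h incubation, LiveBLAzer B/G FRET substrate was added and fluorescence read 2 h later at room temperature.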

[18] = molecular target: Vitamin D3 receptor (Homo sapiens) (UniProt P11473); test: qHTS assay to identify small molecule antagonists of the vitamin D receptor (VDR) signaling pathway (AID 743223; active means well fitted inhibition curve with a large enough effect in the signal ratio in the repeat runs, not every such curve was filed as active; the % refers to the signal ratio; further: potency means the concentration at half of the fitted maximal effect)
Method in brief: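 Fluorescence from LiveBLAzer B/G FRET substrate, read after 2 h at room temperature, reflects beta-lactamase reporter activity in VDR-bla cells treated 16 h at 37C with compounds and agonist 1alpha,25-dihydroxyvitamin D3 (3 nM final).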

[19] = qHTS assay to identify small molecule agonists of the vitamin D receptor (VDR) signaling pathway - cell viability counter screen (AID 743224); further: nearly all actives have a fitted effect of over 50% in size; further: potency means the concentration at half of the fitted maximal effect
Method in brief: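 In parallel with the bla FRET readout, cytotoxicity toward VDR-bla cells after 16 h compound exposure was assessed by CellTiter-Glo, with luminescence recorded after a 30 min room-temperature incubation.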

[20] = molecular target: Bile acid receptor (Homo sapiens) (UniProt Q96RI1); test: qHTS assay to identify small molecule antagonists of the farnesoid-X-receptor (FXR) signaling pathway (AID 743217; active means well fitted inhibition curve with a large enough effect in the signal ratio in the repeat runs, not every such curve was filed as active; the % refers to the signal ratio; further: potency means the concentration at half of the fitted maximal effect)
Method in brief: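 FRET fluorescence after 2 h room-temperature LiveBLAzer loading gives the readout. Prior step: FXR-bla HEK 293T cells, seeded and incubated 5 h, received test compounds plus 50 uM final CDCA for 16 h at 37 °C.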

Measured: Potency

Chain of Vitamin D3 receptor (Homo sapiens) (P11473 whole entry, looked up): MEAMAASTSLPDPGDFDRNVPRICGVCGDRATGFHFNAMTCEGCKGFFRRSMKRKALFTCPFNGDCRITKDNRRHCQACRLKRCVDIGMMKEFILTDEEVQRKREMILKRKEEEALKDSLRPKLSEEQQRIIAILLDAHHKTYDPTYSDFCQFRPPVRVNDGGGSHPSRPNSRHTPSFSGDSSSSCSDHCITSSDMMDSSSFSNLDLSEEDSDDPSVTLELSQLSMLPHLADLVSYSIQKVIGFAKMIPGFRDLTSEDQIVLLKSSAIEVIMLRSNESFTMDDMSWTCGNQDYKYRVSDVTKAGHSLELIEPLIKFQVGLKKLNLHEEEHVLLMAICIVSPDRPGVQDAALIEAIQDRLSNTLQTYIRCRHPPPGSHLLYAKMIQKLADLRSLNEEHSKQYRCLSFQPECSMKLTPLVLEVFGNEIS
Chain of Aryl hydrocarbon receptor (Homo sapiens) (P35869 whole entry, looked up): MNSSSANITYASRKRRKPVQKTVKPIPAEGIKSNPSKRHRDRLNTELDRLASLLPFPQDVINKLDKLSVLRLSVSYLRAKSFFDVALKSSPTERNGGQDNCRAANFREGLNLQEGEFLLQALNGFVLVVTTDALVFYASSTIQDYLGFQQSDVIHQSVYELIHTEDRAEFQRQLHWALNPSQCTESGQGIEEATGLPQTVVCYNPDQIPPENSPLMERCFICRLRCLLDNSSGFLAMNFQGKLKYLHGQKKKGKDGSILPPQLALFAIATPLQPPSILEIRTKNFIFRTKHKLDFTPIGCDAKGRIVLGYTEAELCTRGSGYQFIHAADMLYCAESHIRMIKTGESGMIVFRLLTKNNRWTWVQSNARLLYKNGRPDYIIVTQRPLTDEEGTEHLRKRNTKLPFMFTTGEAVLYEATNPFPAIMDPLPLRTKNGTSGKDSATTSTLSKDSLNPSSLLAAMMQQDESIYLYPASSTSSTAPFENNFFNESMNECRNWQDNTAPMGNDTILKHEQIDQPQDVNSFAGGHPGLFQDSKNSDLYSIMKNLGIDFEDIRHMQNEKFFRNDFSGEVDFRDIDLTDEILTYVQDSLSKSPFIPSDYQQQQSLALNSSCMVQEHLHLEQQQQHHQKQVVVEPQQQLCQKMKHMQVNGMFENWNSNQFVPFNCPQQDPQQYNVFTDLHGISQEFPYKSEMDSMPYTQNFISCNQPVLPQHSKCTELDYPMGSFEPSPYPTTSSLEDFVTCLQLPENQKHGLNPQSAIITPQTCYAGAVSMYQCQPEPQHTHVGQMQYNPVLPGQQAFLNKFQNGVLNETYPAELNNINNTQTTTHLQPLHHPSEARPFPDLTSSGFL
Chain of Peroxisome proliferator-activated receptor gamma (Homo sapiens) (P37231 whole entry, looked up): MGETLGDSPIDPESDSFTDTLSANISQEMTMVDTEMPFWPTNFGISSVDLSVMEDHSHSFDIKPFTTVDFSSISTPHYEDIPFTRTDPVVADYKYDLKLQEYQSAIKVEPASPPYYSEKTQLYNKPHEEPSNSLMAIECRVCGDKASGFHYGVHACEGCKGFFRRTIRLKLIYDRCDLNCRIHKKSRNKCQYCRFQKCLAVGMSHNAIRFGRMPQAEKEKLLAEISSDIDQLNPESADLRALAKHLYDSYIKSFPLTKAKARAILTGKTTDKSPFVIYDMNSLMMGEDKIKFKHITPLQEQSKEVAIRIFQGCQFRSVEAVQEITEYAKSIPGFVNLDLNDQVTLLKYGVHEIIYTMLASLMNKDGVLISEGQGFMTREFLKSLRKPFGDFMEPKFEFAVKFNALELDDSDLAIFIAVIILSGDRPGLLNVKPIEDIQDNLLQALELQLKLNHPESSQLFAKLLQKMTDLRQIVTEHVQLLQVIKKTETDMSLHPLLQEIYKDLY
Chain of Bile acid receptor (Homo sapiens) (Q96RI1 whole entry, looked up): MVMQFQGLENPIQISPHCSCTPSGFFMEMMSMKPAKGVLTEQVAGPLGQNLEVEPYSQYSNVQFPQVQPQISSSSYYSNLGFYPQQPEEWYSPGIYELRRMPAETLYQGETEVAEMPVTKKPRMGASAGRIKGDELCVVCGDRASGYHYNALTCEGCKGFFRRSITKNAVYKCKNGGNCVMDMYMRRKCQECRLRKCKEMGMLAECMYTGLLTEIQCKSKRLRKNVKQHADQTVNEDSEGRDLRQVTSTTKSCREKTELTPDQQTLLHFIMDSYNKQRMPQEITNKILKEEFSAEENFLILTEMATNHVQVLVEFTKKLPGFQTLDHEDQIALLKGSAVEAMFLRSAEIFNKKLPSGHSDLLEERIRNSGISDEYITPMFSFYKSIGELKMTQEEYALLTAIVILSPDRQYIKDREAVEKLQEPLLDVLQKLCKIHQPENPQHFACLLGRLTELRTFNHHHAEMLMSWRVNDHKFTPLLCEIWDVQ
Chain of Peroxisome proliferator-activated receptor delta (Homo sapiens) (Q03181 whole entry, looked up): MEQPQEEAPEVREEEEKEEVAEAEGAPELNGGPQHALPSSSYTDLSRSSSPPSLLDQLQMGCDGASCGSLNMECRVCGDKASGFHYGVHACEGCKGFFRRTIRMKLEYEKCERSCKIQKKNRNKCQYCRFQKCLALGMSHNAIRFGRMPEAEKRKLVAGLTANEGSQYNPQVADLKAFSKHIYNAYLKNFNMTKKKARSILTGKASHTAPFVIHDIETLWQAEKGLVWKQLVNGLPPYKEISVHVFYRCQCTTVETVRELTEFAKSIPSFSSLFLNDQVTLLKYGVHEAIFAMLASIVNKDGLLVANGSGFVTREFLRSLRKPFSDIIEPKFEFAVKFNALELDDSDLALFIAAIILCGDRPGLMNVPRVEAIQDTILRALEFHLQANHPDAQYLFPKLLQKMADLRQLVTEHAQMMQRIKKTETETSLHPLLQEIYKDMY

C#C[C@]1(OC(C)=O)CC[C@H]2[C@@H]3CCC4=C/C(=N/O)CC[C@@H]4[C@H]3CC[C@@]21CC
active: [3] 29.8 µM
inactive: [1] | [2] | [4] | [5] | [6]

COc1cc(C)ccc1O
inactive: [1] | [7] | [8] | [9] | [10] | [3] | [11] | [12] | [13] | [4] | [5] | [14] | [15] | [16] | [17] | [18]

CC1=Nc2ccccc2C1(C)C
inactive: [1] | [2] | [9] | [10] | [3] | [11] | [13] | [4] | [5] | [14] | [15] | [16] | [18] | [19]

COCCOc1cc2cc(C(=O)NC3CCN(C(C)C)CC3)n(CC(=O)Nc3ccc(Cl)cn3)c2cn1
active: [1] 48 µM
inactive: [2] | [10] | [3] | [13] | [5] | [15] | [16] | [17] | [19]

Oc1c(I)cc(Cl)c2cccnc12
active: [1] 944 nM and 61 µM | [3] 68.5 µM | [18] 8.69 µM | [19] 5.49 µM
inactive: [2] | [7] | [11] | [15] | [16] | [17]

CCCCOC(=O)CC
inactive: [1] | [2] | [8] | [9] | [10] | [3] | [11] | [12] | [13] | [4] | [5] | [20] | [15] | [6] | [16] | [18] | [19]

CCCCCCCC
inactive: [1] | [2] | [8] | [9] | [10] | [3] | [11] | [12] | [13] | [4] | [20] | [6] | [16] | [17] | [18] | [19]

O=C(O)c1cc(-c2ccc(F)cc2F)ccc1O
inactive: [1] | [2] | [9] | [3] | [11] | [13] | [15] | [16]
active: [10] 13.3 µM

COC(=O)C1=C(C)NC(C)=C(C(=O)OCCN2CCN(C(c3ccccc3)c3ccccc3)CC2)C1c1cccc([N+](=O)[O-])c1 (stereo not drawn)
active: [8] 9.44 µM | [20] 11.9 µM
inactive: [1] | [9] | [11] | [19]

Cc1ccc(O)c(N)c1
active: [1] 34.4 µM | [19] 19.5 µM
inactive: [3] | [11] | [20] | [15] | [16]

CN(C)Cc1ccccc1O
inactive: [2] | [7] | [8] | [9] | [10] | [3] | [11] | [13] | [4] | [5] | [14] | [20] | [15] | [6] | [16] | [18] | [19]

CCCCCCCCCCCCCC[N+](C)(C)C
inactive: [1] | [6]
active: [9] 18.8 µM and 24.5 µM and 29.8 µM | [3] 23.5 µM and 17.2 µM and 26.6 µM | [11] 21.1 µM and 15.5 µM and 23.7 µM | [13] 37.6 µM and 24.5 µM and 26.6 µM | [15] 47.3 µM | [16] 47.3 µM and 29.8 µM | [19] 26.6 µM and 19.5 µM

CCC(CC)(CC(=O)Nc1cccc(/C=C/c2nc(C3CCC3)cs2)c1)C(=O)O
active: [1] 8.41 µM
inactive: [7] | [9] | [11] | [12] | [13] | [5] | [20] | [6] | [16] | [19]
